Source: PubChem BioAssay AID720553 (National Center for Advancing Translational Sciences (NCATS), 2013)
In all, about 340,000 compounds went through this assay and about 3,300 (0.97%) were called active. The sample as a whole holds a higher share of actives than the screen did. Values without a mark were called inactive.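 Rule for the calls: active = maximum activity change below -70%; inconclusive = maximum activity change from -70% to -50%; inactive = maximum activity change above -50%.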

tested on: Potassium voltage-gated channel subfamily H member 2, brain isoform KCNH2 3.1 (human); assay: qHTS for Inhibitors of KCHN2 3.1: Mutant qHTS; conditions: U2OS KCNH2 3.1, thallium flux FluxOr; hits give low values
Excerpt: Many antipsychotic drugs that inhibit the neurotransmitter dopamine also bind to hERG1 channel which might help explain their antipsychotic activity but also produces cardiac side effects. The discovery of the novel KCNH2 3.1 isoform offers a potential new target for the development of antipsychotic drugs without cardiac side effects. This proposal will use a high throughput thallium flux assay developed for KCNH2 to screen compounds that modulate the activity of KCNH2 3.1. The wild type KCNH2 channel will also be screened in parallel to help define the selective modulators of this KCNH2 3.1 potassium channel. The resulting compounds will be validated in electrophysiology experiments. The availability of animal models will allow future testing in vivo for effects on memory and other aspects of animal physiology linked with psychosis. NIH Chemical Genomics Center [NCGC] NIH Molecular Libraries Probe Centers Network [MLPCN] MLPCN Grant: MH096539 Assay Submitter (PI): James Barrow, Johns Hopkins University, Lieber Institute for Brain Development
U2OS cells were resuspended in cell media containing 10% fetal calf serum (FCS) at a concentration of 2 million cells / mL. The solution was treated with the mutant (3.1) virus at 1.77 x 10^8 / mL and allowed to incubate at room temperature in the dark. After 4 hours of incubation, DMEM + 10% fetal bovine serum (FBS) was added to the cell solution. Three microliter was then dispensed into a 1536 tissue culture treated black assay plates which were incubated overnight at 37 C. Two microliter of loading buffer (HBSS + HEPES + Red40 dye quencher + FluxOr dye) was added and the assay plates were incubated for 45 min at room temperature in the dark. […] A stimulation buffer was added to the plate and the second kinetic read (2 min) was obtained. The rate constant was calculated from the kinetic reads and normalized to the positive and negative DMSO controls.
% is set by controls: 0 for no effect and ±100 for the full control effect.

Row | SMILES | activity change
1 | COc1ccc(CC(=O)Nc2c(C(N)=O)oc3ccccc23)cc1 | -8.15%
2 | CCOCCc1nn2c(=O)cc(CSCC(=O)Nc3cccc(C)c3C)nc2s1 | 4.66%
3 | COc1cccc(NC(=O)N(C)C[C@@H]2Oc3ncc(Br)cc3C(=O)N([C@@H](C)CO)C[C@H]2C)c1 | -4.03%
4 | OCC1OC(n2cnc3c(N4CCCC4)ncnc32)C(O)C1O (stereo not drawn) | 3.35%
5 | C[C@@H]1CN([C@H](C)CO)C(=O)CCCn2nncc2CO[C@@H]1CN(C)S(=O)(=O)c1cccc(C#N)c1 | -103% (active)
6 | CCOC(=O)Cn1c(=O)n(Cc2ccc(OC)cc2)c(=O)c2cccnc21 | -6.36%
7 | N=c1n(Cc2ccc(Cl)cc2)c2ccccc2n1CC(O)c1ccco1 (stereo not drawn) | -89.6% (active)
8 | CC(C)N=C1CCCC1C(=S)SSC(=S)C1CCCC1=NC(C)C (stereo not drawn) | 8.25%
9 | CCOc1ccc(CCNC(=O)COC(=O)c2ccc(C)c(S(=O)(=O)N3CCOCC3)c2)cc1OCC | 11.9%
10 | Cc1ccc(-c2ccc(C3=CC(=O)CC(C)(C)C3=O)cc2)cc1 | -9.04%
11 | O=C(Nc1ccc(N2CCOCC2)c(Cl)c1)c1ccc(S(=O)(=O)N2CCOCC2)cc1 | -3.05%
12 | CC(C)(C)N(CC#CCC(O)(c1ccccc1)C1CCCC1)CCO (stereo not drawn) | -6.97%
13 | Cn1c(SCC(=O)Nc2cccc(NC(=O)c3cccs3)c2)nnc1-c1ccncc1 | -4.66%
14 | COC(=O)c1ccc(CN2CCN(CCCc3ccccc3)C(CCO)C2)cc1 (stereo not drawn) | -48.5%
15 | CC(C)C(=O)Nc1cccc(NC(=O)c2ccc([N+](=O)[O-])cc2Cl)c1 | 18.7%
16 | COc1ccc(C(=O)Nc2sc(C)c(C)c2CN2CCOCC2)cc1 | 0.971%
17 | Cc1ccccc1NC(=O)Cc1nc(COC(=O)C(C)(C)Oc2ccc(Cl)cc2)cs1 | 0.0076%
18 | COc1ccc(Cn2nnc3c(=O)[nH]c(C4CCN(C(=O)c5ccccc5Cl)CC4)nc32)cc1 | -29.8%
19 | COc1ccc(C(=O)C2CCCN(Cc3cccn3-c3ccccn3)C2)c(C)c1 (stereo not drawn) | -108% (active)
20 | COc1cc2ccc(C(C)=O)c(O)c2cc1OC | 5.97%
21 | O=C(NCCc1ccccc1)/C(=C\c1ccc([N+](=O)[O-])cc1)NC(=O)c1ccccc1 | -33.9%

Row | SMILES | activity change
22 | COc1cc(NC(=O)c2cncc(-c3ccc(C#N)cc3)c2)cc(C(=O)Nc2cccc(C(F)(F)F)c2)c1 | -82.3% (active)
23 | CCc1ccc(NC(=O)CN2CCC(C(=O)c3ccc(OC)cc3)CC2)cc1 | -75.5% (active)
24 | O=C(Oc1ccc(Br)cc1C(=S)N1CCOCC1)c1cccc([N+](=O)[O-])c1 | -8.06%
25 | CNC(=O)c1ccc(CN(C)C(=O)c2cc(C3CC3)nc3c2cnn3C(C)C)cc1 | 6.55%
26 | CCN(CC)C(=O)C1=C(C)N(Cc2ccc(F)cc2)C(=O)C(CC(=O)NCc2cccc3ccccc23)C1 (stereo not drawn) | 10.8%
27 | Cc1ccccc1NC(=O)Cc1nc(COC(=O)CNC(=O)c2ccc(Cl)cc2Cl)cs1 | -9.74%
28 | O=C(Cc1cccs1)Nc1nnc(SCc2ccc(F)cc2)s1 | 3.31%
29 | Cc1c(NC(=O)COC(=O)/C=C/c2cccc(F)c2)c(=O)n(-c2ccccc2)n1C | 1.3%
30 | Cc1cccnc1NC(=O)CSc1nnc(COc2ccc(C(C)C)cc2)n1C | 13.2%
31 | CC(=O)c1ccc(OCC(O)CN2CCN(S(=O)(=O)c3cccc(Br)c3)CC2)cc1 (stereo not drawn) | -4.78%
32 | CCCS(=O)(=O)N1CCC(CCOc2ccccc2)(C(=O)OCC)CC1 | -4.06%
33 | CCCNC(=O)c1ccc(N2CCC3(CC2)CC(c2ccc(Cl)cc2)=NO3)c([N+](=O)[O-])c1 | -83.7% (active)
34 | C=CCn1c(C23CC4CC(CC(C4)C2)C3)n[nH]c1=S | -5.08%
35 | CCc1cc(C(=O)c2ccc(OC)cc2)c(NC(=O)CN2CCN(C)CC2)s1 | -103% (active)
36 | CC(C)[C@H](NC(=O)c1ccccc1F)C(=O)Nc1cccc(S(=O)(=O)N2CCOCC2)c1 | 9.74%
37 | CCOc1ccc(NC(=O)CN(C)C(=O)c2cccc(S(=O)(=O)N3CCCC3)c2)cc1OCC | 0.537%
38 | C[C@H]1Cn2cnc(C(=O)N[C@H](C)c3ccccc3)c2C(=O)N1 | -8.17%
39 | COc1ccccc1C(c1nnnn1C(C)(C)C)N1CCN(Cc2ccccc2)CC1 (stereo not drawn) | 5%
40 | Cc1cccc(-n2cc(CN3CCN(C(=O)c4ncn[nH]4)CC3)c(-c3cccc(F)c3)n2)c1 | 0.932%
41 | COc1cc(C(=O)NCCOC(=O)c2cccc(N(C)C)c2)cc(OC)c1OC | -77.8% (active)
42 | CCOC(=O)C1CCCN(S(=O)(=O)c2ccc(-n3cnnn3)c(C)c2)C1 (stereo not drawn) | 10.1%

Row | SMILES | activity change
43 | Cc1cccc(NC(=O)CSCC(=O)Nc2nnc(C3CC3)s2)c1 | -6.65%
44 | CCOc1ccc(S(=O)(=O)N2CCC(c3ccccc3)CC2)cc1C(=O)O | -0.0458%
45 | COc1ccc(-c2c(C#N)cnc(C)c2C)c(O)c1OC | 1.89%
46 | O=C(O)C1CCCN1c1nc(Cl)ccc1[N+](=O)[O-] (stereo not drawn) | -2.11%
47 | CNc1nc(Nc2ccc(C)c(Cl)c2)nc(N)c1[N+](=O)[O-] | 6.15%
48 | c1ccc(CNCc2ccc(CNCc3ccccc3)cc2)cc1 | 1.02%
49 | COc1ccc(C(=O)C2CCCN(S(=O)(=O)c3cccc(C)c3)C2)c(C)c1 (stereo not drawn) | -2.34%
50 | CCOC(=O)C1CCN(Cc2c(C(=O)N3CCOCC3)nc3c(C)cccn23)CC1 | -6.64%
51 | O=C(COC(=O)c1ccc(F)cc1)Nc1ccc2c(c1)OCO2 | -1.18%
52 | Cc1ccc(Oc2ccc3c(c2)C(=O)N(c2cccc4cccnc24)C3=O)cc1 | -1.2%
53 | CC(C)(C)n1nnnc1C(c1ccc(Cl)cc1)N1CCSCC1 (stereo not drawn) | -3.03%
54 | Cc1ccn(CC(=O)NC2CCCN(Cc3ccccc3F)C2)n1 (stereo not drawn) | 7.86%
55 | O=C(c1ccc(OC2CCN(C/C=C/c3ccc(F)cc3)CC2)cc1)N1CCCCC1 | -73.2% (active)
56 | CC(C)c1cc(C(=O)NC2CCCCCC2)c2ccccc2n1 | 2.17%
57 | O=C(CSc1nnc(-c2ccccn2)n1-c1ccccc1)Nc1ccc2c(c1)OCO2 | 2.89%
58 | Cc1nn(-c2ccccc2)c2c1C(=O)NC(=O)C(C)(C)C2 | -21.5%
59 | C[C@H]1CN([C@@H](C)CO)C(=O)c2cc(-c3cccc(F)c3)cnc2O[C@@H]1CN(C)S(C)(=O)=O | 8.27%
60 | CC(C)Oc1ccc(CCc2nnc(SCC(=O)O)n2-c2ccccc2)cc1 | -77.9% (active)
61 | Cc1ccc(COc2ccc(/C=N/NC(=O)CN3CCCCC3)cc2)cc1 | -108% (active)
62 | C#CCN(C[C@H]1[C@H](OC(=O)NC2CCCC2)[C@H](OC(=O)NC2CCCC2)C[C@H]2C(=O)N(c3ccccc3)C(=O)[C@@H]12)S(=O)(=O)c1ccc(C)cc1 | -1.45%
63 | C[C@H]1CN([C@@H](C)CO)C(=O)CCCn2nncc2CO[C@@H]1CN(C)S(=O)(=O)c1cccc(C#N)c1 | -3.59%

Row | SMILES | activity change
64 | CCCCCCn1c(=O)n2n(c1=O)C[C@]1(OC(=O)NCc3ccc(OC)c(OC)c3)CN(S(=O)(=O)c3ccc(C)cc3)C[C@]1(O)C2 | -6.76%
65 | Cc1ccnc(SC2CC(=O)N(c3ccccc3)C2=O)n1 (stereo not drawn) | 1.28%
66 | O=C(COC(=O)CCc1c[nH]c2ccccc12)Nc1cccc(Cl)c1 | -6.53%
67 | C[C@@H]1CN([C@H](C)CO)C(=O)CCCn2nncc2CO[C@@H]1CN(C)C(=O)OCc1ccccc1 | 1.9%
68 | COc1ccc(CN2CCC(c3nc4ccc(Cl)cc4[nH]3)CC2)cc1 | -98.1% (active)
69 | C[C@H]1CN([C@@H](C)CO)C(=O)c2cc(-c3ccccc3F)cnc2O[C@H]1CN(C)C(=O)C1CCOCC1 | -1.4%
70 | O=C1c2cccc3cccc(c23)C(=O)N1CCCCCc1n[nH]c(=S)o1 | -159% (active)
71 | O=C(Nc1cc(S(=O)(=O)N2CCOCC2)ccc1OCC(F)(F)F)c1ccc(N2CCCC2=O)cc1 | -24.2%
72 | CC1=C(C(=O)N2CCOCC2)CC(CC(=O)NCc2cccc3ccccc23)C(=O)N1CCC1=CCCCC1 (stereo not drawn) | 1.47%
73 | O=C(Nc1ccncc1)c1c(F)cccc1F | -70.9% (active)
74 | O[C@@H]1C[C@H](c2ccccc2)N(Cc2cccs2)C[C@H]1n1cc(C2CC2)nn1 | -10.3%
75 | c1ccc(Cn2nnc3c(NCC4CC4)ncnc32)cc1 | -1.53%
76 | Cc1ccc([C@@H]2CC=C(C(=O)O)[C@H](c3cccc(Cl)c3)N2S(=O)(=O)c2ccc(C)cc2)cc1 | -83.7% (active)
77 | O=C(COc1ccc(Br)cc1)OCC(=O)c1ccc[nH]1 | -1.12%
78 | O=C(CCCN1CCc2[nH]c3ccc(F)cc3c2C1)c1ccc(F)cc1 | -92% (active)
79 | Cc1ccc(-c2ccc(CN3C(C(C)C)C(=O)N(Cc4cn(CCC5OCCO5)nn4)CCS3(=O)=O)cc2)cc1 (stereo not drawn) | 0.464%
80 | Cc1noc(/C=C/c2ccco2)c1S(=O)(=O)N1CCC(C(=O)N2CCc3ccccc32)CC1 | -11.8%
81 | C[C@H]1Cn2cnc(C(=O)N[C@@H](Cc3c[nH]c4ccccc34)C(=O)OC(C)(C)C)c2C(=O)N1 | -11.5%
82 | CC(C)=CCCC(C)CN1CCC(n2nccc2NC(=O)c2ccccc2)CC1 (stereo not drawn) | -34.5%
83 | N#Cc1cccc(Nc2c3c(nc4ccccc24)CCCC3)c1 | -94.8% (active)
